Experimental data reported in PubChem BioAssay AID720560 (Broad Institute, 2013).
Results with a measured potency or affinity are listed apart. Inconclusive results are not listed. Calls of active or inactive are those of the source.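 The calls were made as follows: active = signal drop whose fitted half-maximal concentration is at most twice the top valid dose; inconclusive = flat moderate drop between 30 and 70 percent, or an unreliable fit; inactive = the rest.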

experiment: hypoxia HIF reporter signal reduction – HeLa cells, luminescence, dry powder samples, 2158-08, ARNT-TACC3 inhibitor project, dose response (AID 720560); settings: HeLa 3xHRE-luciferase reporter; series mostly up to 60 µM

outcome, inactive:
Cc1nnc(NC(=O)c2ccc(S(=O)(=O)N3CCCCC3)cc2)o1
CC1CCN(S(=O)(=O)c2ccc(C(=O)Nc3nnc(-c4ccno4)o3)cc2)CC1
O=C(CSc1ccc(-c2ccccn2)nn1)NC1CCCCC1
C=CC1=C(C(=O)O)N2C(=O)[C@@H](NC(=O)/C(=N\O)c3csc(N)n3)[C@H]2SC1 (stereo in doubt)
O=C(Nc1nnc(C2=COCCO2)o1)c1ccc(S(=O)(=O)N2CCCCC2)cc1
O=C(CSc1ccc(-c2ccccn2)nn1)Nc1ccccc1
CC1CCN(S(=O)(=O)c2ccc(C(=O)Nc3nnc(-c4ccccn4)o3)cc2)CC1
Cc1ccc(C(=O)Nc2nc(-c3ccccn3)cs2)cc1S(=O)(=O)N1CCOCC1
Cc1c(C(=O)N(C)C)sc2nc(-c3ccccn3)[nH]c(=O)c12
O=C(CSc1ccc(-c2ccccn2)nn1)N1CCCC1
